# Results published in the supplement of paper PMC6522484.
# ± gives the standard deviation of the averaged measurements.
# How the values were obtained:
# [1] = system: DLD1; assay: cell viability (CellTiter-Glo) relative to plate median (fraction of plate median); higher = more viable cells; settings: 5 µM; treatment time 24 h; reporter: 7TFP
# Method in brief: (§1)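 Each entry is a luminescence signal normalised to the plate median, averaged over independent replicates. The replicate count was two, and the cells were colorectal cancer lines with stable lentiviral TCF/Wnt firefly luciferase reporters exposed to library compounds at a final 5 µM for 24 h. Firefly luciferase and CellTiterGlo were measured on parallel plates.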
# [2] = system: HCT116; assay: as above; settings: 5 µM; treatment time 24 h; reporter: TCF4/Wnt
# Method in brief: as §1
# [3] = system: SW480; assay: as above; settings: 5 µM; treatment time 24 h; reporter: 7TFP
# Method in brief: as §1
# [4] = system: DLD1; assay: TCF/Wnt firefly luciferase reporter signal relative to plate median (fraction of plate median); higher = higher Wnt reporter signal; settings: 5 µM; treatment time 24 h; reporter: 7TFP
# Method in brief: as §1
# [5] = system: SW480; assay: as above; settings: 5 µM; treatment time 24 h; reporter: 7TFP
# Method in brief: as §1
SMILES,cell viability [1],cell viability [2],cell viability [3],TCF/Wnt firefly luciferase reporter signal [4],TCF/Wnt firefly luciferase reporter signal [5]
CN[C@@H]1[C@H](O[C@H]2[C@H](O[C@H]3[C@H](O)[C@@H](O)[C@H](NC(=N)N)[C@@H](O)[C@@H]3NC(=N)N)O[C@@H](C)[C@]2(O)CO)O[C@@H](CO)[C@H](O)[C@H]1O,0.9855 ± 0.0078,1.13 ± 0.042,1.055 ± 0.0071,1.18 ± 0.071,1.11
OC(CCN1CCCCC1)(c1ccccc1)C1CC2C=CC1C2 (stereo not given),0.9145 ± 0.0021,1.01 ± 0.12,0.947 ± 0.052,0.92 ± 0.23,0.835 ± 0.028
C/C=C(\C)C(=O)O[C@@H]1c2c(ccc3ccc(=O)oc23)OC(C)(C)[C@@H]1OC(C)=O,0.969 ± 0.011,0.92 ± 0.029,0.926 ± 0.047,0.997 ± 0.075,1.09 ± 0.057
Cc1ccc(C(=O)c2ccc(CC(=O)O)n2C)cc1,0.981 ± 0.098,1.01 ± 0.023,1 ± 0.053,1.07 ± 0.05,1.06 ± 0.064
OC[C@@H](O)[C@@H](O[C@@H]1O[C@H](CO)[C@H](O)[C@H](O)[C@H]1O)[C@H](O)[C@@H](O)CO,1.02 ± 0.038,0.904 ± 0.067,0.979 ± 0.021,0.781 ± 0.083,1.03 ± 0.1
O=C1NCC2(CCN(CCc3ccccc3)CC2)O1,0.8925 ± 0.0021,1.06 ± 0.078,0.963 ± 0.018,1.05 ± 0.095,1.01 ± 0.062
CN(C)[C@@H]1C(O)=C(C(N)=O)C(=O)[C@@]2(O)C(O)=C3C(=O)c4c(O)ccc(Cl)c4[C@@](C)(O)[C@H]3C[C@@H]12,1.05 ± 0.028,1.1 ± 0.085,1.02 ± 0.014,1.11 ± 0.13,0.99 ± 0.0042
O=c1oc2ccccc2c(O)c1Cc1c(O)c2ccccc2oc1=O,0.959 ± 0.037,0.979 ± 0.044,1.01 ± 0.028,1.18 ± 0.021,1.08 ± 0.05
COc1ccc(C2CNC(=O)C2)cc1OC1CCCC1 (stereo not given),0.992 ± 0.011,0.989 ± 0.059,0.968 ± 0.0099,1.04 ± 0.18,1.06 ± 0.021
O=C1CC(c2ccc(O)c(O)c2)Oc2cc(O)cc(O)c21 (stereo not given),1.04 ± 0.14,1.08 ± 0.057,0.973 ± 0.095,0.912 ± 0.011,0.862 ± 0.0014
CCCCOC(=O)c1ccc(N)cc1,1.02 ± 0.054,0.942 ± 0.023,0.961 ± 0.021,0.936 ± 0.027,1.03 ± 0.083
Cc1noc(NS(=O)(=O)c2ccc(N)cc2)c1C,0.904 ± 0.0057,1.04 ± 0.13,0.915 ± 0.044,1.02 ± 0.076,0.984 ± 0.079
COc1ccc(-c2cc(=O)c3c(O)cc(O[C@H]4O[C@H](CO[C@@H]5O[C@@H](C)[C@H](O)[C@@H](O)[C@H]5O)[C@@H](O)[C@H](O)[C@H]4O)cc3o2)cc1,0.995 ± 0.079,0.88 ± 0.1,0.979 ± 0.059,1.02 ± 0.029,0.9475 ± 0.00071
COCCCOc1cc(C[C@@H](C[C@H](NC(=O)OC(C)(C)C)[C@@H]2C[C@@H](C(C)C)C(=O)O2)C(C)C)ccc1OC [Borrelidin derivative (C30H49NO7)],1.01 ± 0.072,0.995 ± 0.036,0.959 ± 0.025,0.963 ± 0.12,0.9975 ± 0.0035
CC[C@]12CCCN3CCc4c(n(c5ccccc45)[C@@](O)(C(=O)OC)C1)[C@@H]32,1.02 ± 0.047,0.953 ± 0.096,1.03 ± 0.014,0.981 ± 0.11,0.971
CC[C@H]1OC(=O)[C@H](C)[C@@H](O[C@H]2C[C@@](C)(OC)[C@@H](O)[C@H](C)O2)[C@H](C)[C@@H](O[C@@H]2O[C@H](C)C[C@H](N(C)C)[C@H]2O)[C@](C)(OC)C[C@@H](C)C(=O)[C@H](C)[C@@H](O)[C@]1(C)O,0.858 ± 0.099,0.931 ± 0.0071,1.05 ± 0.042,0.996 ± 0.021,1.125 ± 0.0071
C#C[C@]1(O)CC[C@H]2[C@@H]3CCc4cc(OC)ccc4[C@H]3CC[C@@]21C,0.952 ± 0.011,1.02 ± 0.021,0.986 ± 0.0085,0.981 ± 0.15,0.944 ± 0.059
O=C1OCCN1/N=C/c1ccc([N+](=O)[O-])o1,0.984 ± 0.023,1.05 ± 0.028,0.999 ± 0.0014,1.1 ± 0.078,1.05 ± 0.078
C=C1C(=O)[C@]23[C@H](CC[C@@H]1[C@@H]2O)[C@]12CO[C@@]3(O)[C@H](O)[C@H]1C(C)(C)CC[C@@H]2O,0.931 ± 0.058,1.12 ± 0.19,1.045 ± 0.0071,0.876 ± 0.015,0.731 ± 0.035
O=c1ccc2ccccc2o1,0.985 ± 0.11,1.01 ± 0.029,0.976 ± 0.014,1.09 ± 0.014,0.984 ± 0.018
Cn1c(=O)c2c(ncn2CC(O)CO)n(C)c1=O (stereo not given),0.916 ± 0.016,0.996 ± 0.049,0.989 ± 0.03,1.09 ± 0.14,1.09 ± 0.05
CC1=C(/C=C/C(C)=C/C=C/C(C)=C/C=C/C=C(C)/C=C/C=C(C)/C=C/C(=O)[C@]2(C)C[C@@H](O)CC2(C)C)C(C)(C)C[C@H](O)C1,0.98 ± 0.057,0.966 ± 0.1,0.997 ± 0.033,0.947 ± 0.058,1 ± 0.051
COc1cccc2c1C(=O)c1c(O)c3c(c(O)c1C2=O)C[C@@](O)(C(C)=O)C[C@@H]3O[C@H]1C[C@H](NC=O)[C@H](O)[C@H](C)O1 [Baumycin C1],0.9535 ± 0.0021,0.838 ± 0.081,0.9955 ± 0.0035,0.955 ± 0.042,1.05 ± 0.057
COc1ccc(Cl)cc1C(=O)NCCc1ccc(S(=O)(=O)NC(=O)NC2CCCCC2)cc1,1.005 ± 0.0071,0.962 ± 0.082,0.976 ± 0.049,1.12 ± 0.13,1.14 ± 0.05
O=C(O)c1cc(=O)c(O)c2c(O)c(O)c(O)cc2c1,0.948 ± 0.066,0.82 ± 0.04,1 ± 0.05,0.806 ± 0.25,0.993 ± 0.12

SMILES,cell viability [1],cell viability [2],cell viability [3],TCF/Wnt firefly luciferase reporter signal [4],TCF/Wnt firefly luciferase reporter signal [5]
CCC(C)C(=O)OC1[C@@H]2CC3=C4CC(=O)O[C@@H](c5ccoc5)[C@]4(C)CCC3[C@@](C)(C2=O)[C@@H](CC(=O)OC)C1(C)C (stereo not given in full),1.085 ± 0.0071,1.19 ± 0.092,1.18 ± 0.092,1.15 ± 0.15,0.938 ± 0.088
O=C(N[C@H](CO)[C@H](O)c1ccc([N+](=O)[O-])cc1)C(Cl)Cl,0.939 ± 0.013,0.918 ± 0.14,1.04 ± 0.042,1.09 ± 0.085,1 ± 0.013
Cc1onc(-c2ccccc2Cl)c1C(=O)N[C@@H]1C(=O)N2[C@@H]1SC(C)(C)[C@@H]2C(=O)O,1.02 ± 0.17,1.02 ± 0.06,0.994 ± 0.037,1.02 ± 0.035,0.952 ± 0.058
COc1ccc2c(c1)OCc1c-2oc2cc(OC)ccc12,1.05 ± 0.085,1.01 ± 0.021,1 ± 0.051,1.09 ± 0.064,1.035 ± 0.0071
CC(=O)OCC(=O)[C@@]12OC3(CCCC3)O[C@@H]1C[C@H]1[C@@H]3CCC4=CC(=O)C=C[C@]4(C)[C@@]3(F)[C@@H](O)C[C@@]12C,0.985 ± 0.021,0.896 ± 0.16,0.965 ± 0.023,0.82 ± 0.093,0.771 ± 0.28
C1N2CN3CN1CN(C2)C3,1.04 ± 0.085,1.08 ± 0.12,0.978 ± 0.028,0.985 ± 0.05,1.02 ± 0.028
O=C(O)c1ccccc1,1.06 ± 0.096,1.02 ± 0.021,1.02 ± 0.014,1.12 ± 0.071,0.951 ± 0.037
O=C(O)[C@@H](O)[C@H](O)[C@H](O)[C@@H](O)C(=O)O,0.971 ± 0.023,1.03 ± 0.05,1 ± 0.051,1.06 ± 0.035,1.03 ± 0.028
Cc1oc(=O)c2c(O)cccc2c1CO [8-Hydroxy-4-hydroxymethyl-3-methyl-isocumarin],0.926 ± 0.032,0.925 ± 0.027,0.98 ± 0.021,1.01 ± 0.13,0.993 ± 0.0099
CC(=O)c1ccc[nH]1,0.992 ± 0.04,1.03 ± 0.048,1.025 ± 0.0071,0.87 ± 0.23,0.798 ± 0.14
CN1CCC(=C2c3ccccc3CCc3sccc32)CC1,1.07 ± 0.014,1.14 ± 0.17,1.1 ± 0.064,1.05 ± 0.11,0.934 ± 0.061
CC(N)C12CC3CC(CC(C3)C1)C2 (stereo not given),1.02 ± 0.028,0.986 ± 0.02,0.977 ± 0.025,0.962 ± 0.03,0.9945 ± 0.0078
"C[C@]12CC[C@@H](O)C[C@H]1CCc1ccccc12 [3alpha-HYDROXY-4,4-BISNOR-8,11,13-PODOCARPATRIENE]",1.03 ± 0.08,1.01 ± 0.27,1.03 ± 0.014,0.971 ± 0.022,1.15 ± 0.064
CC(=O)O[C@H]1C[C@@H]2CC[C@@H]3[C@H](CC[C@@]4(C)[C@H]3C[C@H]([N+]3(C)CCCCC3)[C@@H]4OC(C)=O)[C@@]2(C)C[C@@H]1N1CCCCC1,0.976 ± 0.077,1.03,1.004 ± 0.0092,1.03 ± 0.1,1.1 ± 0.014
CC(=O)O[C@H]1CC[C@]2(C)[C@H]3C(=O)C=C4[C@@H]5[C@@H](C)[C@H](C)CC[C@]5(C(=O)O)CC[C@@]4(C)[C@]3(C)CC[C@H]2C1(C)C,1.005 ± 0.0071,1.05,0.993 ± 0.011,1 ± 0.16,1.09 ± 0.028
COC(=O)Nc1nc2cc(Sc3ccccc3)ccc2[nH]1,1.01 ± 0.014,1.03,1.03 ± 0.05,0.99 ± 0.071,0.995 ± 0.05
CC(C)(Oc1ccc(Cl)cc1)C(=O)O,1.04 ± 0.021,1.17 ± 0.057,1.035 ± 0.0071,1.07 ± 0.13,1.1 ± 0.057
O=C(CCc1ccc(O)cc1)c1c(O)cc(O)cc1O,0.974 ± 0.093,0.88 ± 0.047,0.933 ± 0.0042,0.75 ± 0.047,0.858 ± 0.037
CN(C)CCOC(=O)COc1ccc(Cl)cc1,0.979 ± 0.0085,0.991 ± 0.083,0.956 ± 0.052,1.21 ± 0.14,1.14 ± 0.05
O=C(O)CCCN1C(=O)c2cccc3cccc(c23)C1=O,0.994 ± 0.08,1.04 ± 0.035,0.995 ± 0.05,0.96 ± 0.011,0.957 ± 0.047
COC(=O)C[C@H]1C(C)(C)C(=O)[C@@H]2CC3=C4CC(=O)O[C@@H](c5ccoc5)[C@]4(C)CC[C@@H]3[C@@]1(C)C2=O,1.01 ± 0.016,1.01 ± 0.014,1.035 ± 0.0071,0.924 ± 0.0028,1.03 ± 0.035
O=c1ccc2cc(O)c(O)cc2o1,1.03 ± 0.19,1.13 ± 0.028,1.04 ± 0.014,0.994 ± 0.066,0.893 ± 0.015
CC(=O)Oc1cc(OC(C)=O)c2c(c1)O[C@H](c1ccc(OC(C)=O)c(OC(C)=O)c1)[C@H](OC(C)=O)C2,1 ± 0.055,0.972 ± 0.15,1.01 ± 0.016,0.921 ± 0.044,1 ± 0.015
O=c1[nH]c(=O)n([C@H]2C[C@H](O)[C@@H](CO)O2)cc1F,0.609 ± 0.026,1.05 ± 0.057,0.963 ± 0.024,0.688 ± 0.12,0.971 ± 0.069
CC(=O)O[C@@H]1C=C[C@]2(C)C(C[C@@H](OC(C)=O)[C@]3(C)C4=CC(=O)O[C@H](c5ccoc5)[C@@]4(C)CCC23)C1(C)C (stereo not given in full),1.06 ± 0.035,1.08 ± 0.042,1.03 ± 0.014,1.09 ± 0.021,1.12 ± 0.078
